# Data from PubChem BioAssay (NCATS).
# Results filed as inconclusive are left out. Entries that show only a call come without a potency. A number with no mark means an inactive call. Active and inactive are the calls of the source. Calls follow the shape of the dose curve; as a rule, active = well fitted curve in the direction sought with a large enough effect; inconclusive = small, poorly fitted or top-dose-only effect, or another doubt; inactive = no such curve, though single readings can be large; an effect the other way counts as inactive or inconclusive.
# Tests used:
# [1] = target: Cellular tumor antigen p53 (Homo sapiens) (UniProt P04637); test: Primary qHTS for small molecule compounds that upregulate eGFP-tagged delta133p53alpha (in N-terminal) cells. (AID 2060322); settings: NCI-H358 eGFP-delta133p53alpha fluorescence, 24 h; activation: hits give high values; also: nearly all actives have a fitted effect of over 75% in size; also: potency is read from the fitted curve at half-maximal effect
# Cellular tumor antigen p53 (Homo sapiens), sequence (P04637 whole entry, looked up): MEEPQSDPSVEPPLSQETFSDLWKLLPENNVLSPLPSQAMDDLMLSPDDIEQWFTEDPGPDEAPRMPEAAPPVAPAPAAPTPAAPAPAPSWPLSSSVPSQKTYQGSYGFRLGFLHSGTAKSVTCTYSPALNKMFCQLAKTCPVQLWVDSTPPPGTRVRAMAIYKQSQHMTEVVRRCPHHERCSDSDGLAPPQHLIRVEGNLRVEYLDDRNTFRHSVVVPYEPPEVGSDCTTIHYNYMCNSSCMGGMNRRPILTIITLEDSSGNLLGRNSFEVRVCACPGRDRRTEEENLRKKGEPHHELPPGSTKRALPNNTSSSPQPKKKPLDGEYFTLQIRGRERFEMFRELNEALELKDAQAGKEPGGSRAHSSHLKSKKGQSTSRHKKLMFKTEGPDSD
# In short: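 NCI-H358 cells pre-induced 24 h with 10 ng/ml doxycycline to express N-terminal eGFP-delta133p53alpha, then dosed 24 h at 37C without doxycycline; fixed, Hoechst-stained, GFP intensity by laser scanning cytometry, normalized to DMSO (0%) and 57.5 uM 5-azacytidine (100%).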
# [2] = target: Aldehyde dehydrogenase, mitochondrial (Homo sapiens) (UniProt P05091); test: qHTS for Inhibitors of the Aldehyde Dehydrogenase Family (ALDH2) Primary screen (AID 2061308); settings: ALDH2 enzyme inhibition qHTS, 1536-well; series mostly up to 56 µM; also: nearly all actives have a fitted effect of over 55% in size
# [3] = target: Retinaldehyde dehydrogenase 3 (Homo sapiens) (UniProt P47895); test: qHTS for Inhibitors of the Aldehyde Dehydrogenase Family (ALDH1A3) Primary screen (AID 2061315); settings: ALDH inhibition qHTS; series mostly up to 56 µM; also: potency is read from the fitted curve at half-maximal effect
Structure (SMILES),activation [1] [%],Potency [2],Potency [3],Potency [1],"activity change, negative = inhibition [2]","activity change, negative = inhibition [3]"
CC(=O)O[C@@H]1[C@H](OC(C)=O)C[C@@]2(C)C(CC[C@@H](C)[C@]23Cc2c(O)cc4c(c2O3)CN([C@@H](CCC(=O)O)C(=O)O)C4=O)C1(C)C (stereo partly specified),-9.92,inactive,inactive,,,
CC(C)(O)C(=O)N1CCN(c2ccc(C(F)(F)F)c(C3=C(c4c[nH]c5ccccc45)C(=O)NC3=O)c2)CC1,,inactive,inactive,26.9 µM (active),,
COc1ccc(NC(=O)C2C[C@H](C)CC[C@H]2C(C)C)cc1 (stereo partly specified),5.67,inactive,inactive,,,
CC(O)(C(=O)O)C1CCC2(C)C1CCC1(C)C2CCC2C3(C)CCC(O)C(C)(COC4OC(CO)C(O)C(O)C4O)C3CCC21C (stereo unspecified),1.53,inactive,inactive,,,
COc1cc(O)c(C(=O)CCc2ccc(O)cc2)c(O[C@@H]2O[C@H](CO)[C@@H](O)[C@H](O)[C@H]2O)c1,,inactive,inactive,7.38 µM (active),,
COc1cc(O)c2c(c1Cl)CC(C)OC2=O (stereo unspecified),7.14,inactive,inactive,,,
CC1(C)CCC[C@@]2(C)[C@H]1[C@H](O)C=C(CO)[C@]2(O)CO,-1.53,inactive,inactive,,,
CC(=O)OC1C(CO)OC(O[C@H]2[C@H](OC(=O)[C@]34CCC(C)(C)C[C@H]3C3=CCC5[C@@]6(C)CC[C@H](O[C@@H]7O[C@H](C(=O)O)[C@@H](O)[C@H](O[C@@H]8OC[C@@H](O)[C@H](O)[C@H]8O)[C@H]7O[C@@H]7O[C@H](CO)[C@H](O)[C@H](O)[C@H]7O)[C@@](C)(C=O)C6CC[C@@]5(C)[C@]3(C)C[C@H]4O)O[C@H](C)[C@H](OC3OC(C)C(OC4OCC(O)C(O)C4O)C(O)C3O)[C@@H]2O)C(O)C1O (stereo partly specified),4.58,,,,-12.7% [at 11.2 µM],4.72% [at 11.2 µM]
CC1=C2C3OC(=O)C(C)C3(O)CCC2(C)CCC1=O (stereo unspecified),-20.5,inactive,inactive,,,
C=C[C@]1(C)C=C2CCC3C(C)(CCC[C@@]3(C)C(=O)O)C2CC1 (stereo partly specified),3.57,inactive,inactive,,,
C/C=C/C=C/[C@@H]1O[C@](O)([C@H](CC)C(=O)NC/C=C/C=C(\C)[C@@H](OC)[C@@H](C)[C@@H]2O[C@H](/C=C/C=C/C=C(\C)C(=O)c3c(O)ccn(C)c3=O)[C@H](O)[C@@H]2O)[C@H](O)[C@H](O)C1(C)C,4.58,inactive,inactive,,,
CC1CCC2(C)C(CC(O)C(O)C23CO3)C1(C)CCC1=CC(=O)OC1O (stereo unspecified),-12.2,inactive,inactive,,,
CC(C)=CCC/C(C)=C/CO[C@@H]1O[C@H](CO)[C@@H](OC(=O)/C=C/c2ccc(O)cc2)[C@H](O[C@@H]2O[C@@H](C)[C@H](O)[C@@H](O)[C@H]2O)[C@H]1O,19.6,inactive,inactive,,,
CC1(C)CCCC2(C)C(CO)C3CCC2C31 (stereo unspecified),24.1,inactive,inactive,,,
CC1(C)CC[C@]2(C(=O)O[C@@H]3O[C@H](CO[C@@H]4O[C@H](CO)[C@@H](O)[C@H](O)[C@H]4O)[C@@H](O)[C@H](O[C@@H]4O[C@H](CO)[C@@H](O)[C@H](O)[C@H]4O)[C@H]3O)CC[C@]3(C)C(=CCC4[C@@]5(C)CC[C@H](O[C@@H]6OC[C@@H](O)[C@H](O)[C@H]6O)[C@@](C)(C(=O)O)C5CC[C@]43C)[C@@H]2C1 (stereo partly specified),0,inactive,inactive,,,
O=C(O)Cc1nn(Cc2nc3cc(C(F)(F)F)ccc3s2)c(=O)c2nccnc12,-6.33,inactive,inactive,,,
C=C1CC[C@@H]2[C@](C)(CC[C@H](O)[C@@]2(C)CCC=C(C)C)[C@@H]1Cc1c[nH]c2ccccc12,-21.4,inactive,inactive,,,
C=C1C(=O)O[C@@H]2C[C@@H](C)[C@]34C[C@]5(C(=O)O[C@H]6CC(C)=C([C@H](C)CCCO)[C@H](OC(=O)C(C)CC)[C@H]65)[C@@H](C(C)=C3C[C@@H]12)[C@H]4OC(C)=O (stereo partly specified),,inactive,inactive,6.3 µM (active),,
C/C=C\NC(=O)C1NC(=O)C(CC(N)=O)NC(=O)C(NC(=O)C(=O)C(C)CC)Cc2ccc(O)c(c2)-c2cccc3c2NC(=O)C3(O)C1O (stereo unspecified),3.82,inactive,inactive,,,
COc1cc2c(cc1O)CC[C@H]1[C@@H]2CC[C@]2(C)[C@H](O)CC[C@@H]12,,inactive,17.8 µM (active),1.51 µM (active),,
Cc1cc(-c2ncc(-c3cccnc3)cc2/C=C/c2ccccc2)cnc1-c1cccnc1,15.7,inactive,inactive,,,
CC(=O)O[C@@H]1C[C@@]23C[C@@]24CC[C@H](OC2OC[C@@H](O)[C@H](O)[C@H]2O)C(C)(C)[C@@H]4CC[C@H]3[C@]2(C)CC3OC4(C[C@@H](C)C3[C@@]12C)OCC1(C)OC14 (stereo partly specified),13.4,inactive,inactive,,,
